# PubChem BioAssay (NCATS)
# Results filed as inconclusive are left out. Unmarked numbers belong to inactive results. Activity calls are given as the source filed them. Calls come from the whole dose curve; tested in HEK293 reporter line.
# Experiment: qHTS for Inhibitors of the Functional Ribonucleoprotein Complex (vRNP) of Lassa (LASV) Arenavirus: Viability assay - alamar blue signal for LASV Primary Screen (AID 1347083)
# Conditions: cell viability, alamar blue fluorescence (LASV minigenome counter-screen); series mostly up to 57.5 µM; activity change, negative = reduced viability: at the top concentration
# % is set by controls: 0 for no effect and ±100 for the full control effect.
# Note: nearly all actives have a fitted effect of over 80% in size.
SMILES,"activity change, negative = reduced viability",Potency
O=C/C=C/c1ccccc1,-0.0763%,
C[C@@H]1[C@@H]2Cc3ccc(O)cc3[C@@]1(C)CCN2CC1CC1,4.51%,
CC1OC1P(=O)(O)O (centres undefined),2.36%,
COc1cc(CC(C)N)c(OC)cc1I (centres undefined),3.56%,
C=CCN1CCc2cccc3c2[C@H]1Cc1ccc(O)c(O)c1-3,-11.4%,
NC(N)=NOCC[C@H](N)C(=O)O,9.76%,
N[C@@H](CCl)C(=O)O,-13.8%,
C[C@@H]1O[C@H](C[N+](C)(C)C)CS1,1.68%,
CCN(CC)c1ncnc2c1ncn2[C@@H]1O[C@H](COP(=O)(O)OP(=O)(O)C(Br)(Br)P(=O)(O)O)[C@@H](O)[C@H]1O,7.32%,
C[C@]12C=CC(=O)C=C1CC[C@@H]1[C@@H]2CC[C@]2(C)OC(=O)CC[C@@H]12,5.45%,
C[N+]1(C)CCC(OC(=O)C(c2ccccc2)c2ccccc2)CC1,4.59%,
C=CCN1CC[C@]23c4c5ccc(O)c4O[C@@H]2/C(=N/N=C2\CC[C@@]4(O)C6Cc7ccc(O)c8c7[C@@]4(CCN6CC=C)[C@@H]2O8)CC[C@@]3(O)C1C5,-23.6%,
CC(C)CC(NP(=O)(O)O[C@@H]1O[C@@H](C)[C@H](O)[C@@H](O)[C@H]1O)C(=O)NC(Cc1c[nH]c2ccccc12)C(=O)O (some centres undefined),,inactive
CN1[C@H]2CC[C@@H]1[C@@H](C(=O)O)[C@@H](OC(=O)c1ccccc1)C2,6.61% [at 115 µM],
COc1ccc2c(c1)[C@@]13CCCC[C@H]1[C@@H](C2)NCC3,-16.9%,
CCCn1c(C)c(C(=O)c2ccc3ccccc3c2)c2ccccc21,-4.6%,
CC(C)[C@@]1(NC(=O)[C@@H]2C[C@@H]3c4cccc5[nH]cc(c45)C[C@H]3N(C)C2)O[C@@]2(O)[C@@H]3CCCN3C(=O)[C@H](Cc3ccccc3)N2C1=O,-18.4%,
C[Se]C[C@H](N)C(=O)O,17%,
C=CCN(C1=NCCN1)c1c(Cl)cccc1Cl,2.93%,

SMILES,"activity change, negative = reduced viability",Potency
C[N+]1(C)[C@@H]2CC(OC(=O)[C@H](CO)c3ccccc3)C[C@H]1[C@H]1O[C@@H]12 (some centres undefined),-2.41%,
CCCSP(=O)(OCC)SCCC,-4.81% [at 115 µM],
N[C@@H](Cn1ccc(=O)[nH]c1=O)C(=O)O,1.56%,
COc1ccc2c(c1O)-c1cccc3c1[C@@H](C2)N(C)CC3,-19.9%,
C=CCN1CC[C@]23c4c5ccc(O)c4O[C@H]2/C(=N/NC(=O)c2ccccc2)CC[C@@]3(O)[C@H]1C5,9.94%,
CC1=C2C[C@H]3[C@@H](CC=C4C[C@@H](O)CC[C@@]43C)[C@@H]2CC[C@]12O[C@@H]1C[C@H](C)CN[C@H]1[C@H]2C,11%,
O[C@H]1[C@H]2[C@H](O)CCCN2C[C@H]1O,6.74%,
CCN(CCCl)Cc1ccccc1Br,13.6%,
N#C/C(=C/c1ccc(O)c(O)c1)C(N)=S,-7.21%,
COC1=CC=C2[C@H]3Cc4ccc(OC)c5c4[C@@]2(CCN3C)[C@H]1O5,2.35% [at 115 µM],
CN(C)[C@@H]1C(=O)C(C(N)=O)=C(O)[C@@]2(O)C(=O)C3=C(O)c4c(O)ccc(Cl)c4[C@@](C)(O)[C@H]3C[C@@H]12,-31.4%,
C[CH2][Hg][S]c1ccccc1C(=O)O,-15.3%,
O=c1c2ccccc2[se]n1-c1ccccc1,-4.61%,
O=C(O)c1cc[c]([Hg][Cl])cc1,-16.4%,
COc1ccc2c(c1)c(CCN1CCOCC1)c(C)n2C(=O)c1cccc(Cl)c1Cl,-38.8%,
CCCN(CCC)CCc1c[nH]c2ccc(C(N)=O)cc12,-2.21%,
O=P(O)(O)C(Cl)(Cl)P(=O)(O)O,7.3%,
CN[C@H]1C[C@@H](N)[C@H](O)[C@@H](O[C@@H]2O[C@H](CO)[C@H](O)[C@@H]3OC4(O[C@H]23)O[C@H](C(N)CO)[C@H](O)[C@H](O)[C@H]4O)[C@@H]1O (some centres undefined),-0.664%,

# Experiment: qHTS for Inhibitors of the Functional Ribonucleoprotein Complex (vRNP) of Lymphocytic Choriomeningitis Arenaviruses (LCMV): Viability assay - alamar blue signal for LCMV Primary Screen (AID 1347085)
# Conditions: alamar blue viability counter-screen, LCMV vRNP screen cells; series mostly up to 57.5 µM; activity change, negative = lower viability: at the top concentration
SMILES,"activity change, negative = lower viability",Potency
O=C/C=C/c1ccccc1,4.25%,
C[C@@H]1[C@@H]2Cc3ccc(O)cc3[C@@]1(C)CCN2CC1CC1,-6.29%,
CC1OC1P(=O)(O)O (centres undefined),-3.53%,
COc1cc(CC(C)N)c(OC)cc1I (centres undefined),5.8%,
CCCCCCC(C)(C)c1ccc([C@@H]2C[C@H](O)CC[C@H]2CCCO)c(O)c1,-35.3%,
C=CCN1CCc2cccc3c2[C@H]1Cc1ccc(O)c(O)c1-3,-2.53%,
NC(N)=NOCC[C@H](N)C(=O)O,16.4%,
N[C@@H](CCl)C(=O)O,-4.81%,
C[C@@H]1O[C@H](C[N+](C)(C)C)CS1,4.1%,
CCN(CC)c1ncnc2c1ncn2[C@@H]1O[C@H](COP(=O)(O)OP(=O)(O)C(Br)(Br)P(=O)(O)O)[C@@H](O)[C@H]1O,-25.2%,
C[C@]12C=CC(=O)C=C1CC[C@@H]1[C@@H]2CC[C@]2(C)OC(=O)CC[C@@H]12,1.56%,
C[N+]1(C)CCC(OC(=O)C(c2ccccc2)c2ccccc2)CC1,29.9%,
C=CCN1CC[C@]23c4c5ccc(O)c4O[C@@H]2/C(=N/N=C2\CC[C@@]4(O)C6Cc7ccc(O)c8c7[C@@]4(CCN6CC=C)[C@@H]2O8)CC[C@@]3(O)C1C5,-20.4%,
CC(C)CC(NP(=O)(O)O[C@@H]1O[C@@H](C)[C@H](O)[C@@H](O)[C@H]1O)C(=O)NC(Cc1c[nH]c2ccccc12)C(=O)O (some centres undefined),,inactive
CN1[C@H]2CC[C@@H]1[C@@H](C(=O)O)[C@@H](OC(=O)c1ccccc1)C2,8.69% [at 115 µM],
COc1ccc2c(c1)[C@@]13CCCC[C@H]1[C@@H](C2)NCC3,0.333%,
CCCn1c(C)c(C(=O)c2ccc3ccccc3c2)c2ccccc21,-0.102%,
CC(C)[C@@]1(NC(=O)[C@@H]2C[C@@H]3c4cccc5[nH]cc(c45)C[C@H]3N(C)C2)O[C@@]2(O)[C@@H]3CCCN3C(=O)[C@H](Cc3ccccc3)N2C1=O,-2.23%,
C[Se]C[C@H](N)C(=O)O,13.3%,

SMILES,"activity change, negative = lower viability",Potency
C=CCN(C1=NCCN1)c1c(Cl)cccc1Cl,1.08%,
C[N+]1(C)[C@@H]2CC(OC(=O)[C@H](CO)c3ccccc3)C[C@H]1[C@H]1O[C@@H]12 (some centres undefined),4.43%,
CCCSP(=O)(OCC)SCCC,-28.9% [at 115 µM],
N[C@@H](Cn1ccc(=O)[nH]c1=O)C(=O)O,10.3%,
COc1ccc2c(c1O)-c1cccc3c1[C@@H](C2)N(C)CC3,-13.5%,
C=CCN1CC[C@]23c4c5ccc(O)c4O[C@H]2/C(=N/NC(=O)c2ccccc2)CC[C@@]3(O)[C@H]1C5,10.5%,
CC1=C2C[C@H]3[C@@H](CC=C4C[C@@H](O)CC[C@@]43C)[C@@H]2CC[C@]12O[C@@H]1C[C@H](C)CN[C@H]1[C@H]2C,12.3%,
O[C@H]1[C@H]2[C@H](O)CCCN2C[C@H]1O,8.05%,
CCN(CCCl)Cc1ccccc1Br,-0.702%,
N#C/C(=C/c1ccc(O)c(O)c1)C(N)=S,-13%,
COC1=CC=C2[C@H]3Cc4ccc(OC)c5c4[C@@]2(CCN3C)[C@H]1O5,6.94% [at 115 µM],
CN(C)[C@@H]1C(=O)C(C(N)=O)=C(O)[C@@]2(O)C(=O)C3=C(O)c4c(O)ccc(Cl)c4[C@@](C)(O)[C@H]3C[C@@H]12,-14.6%,
C[CH2][Hg][S]c1ccccc1C(=O)O,-8.31%,
O=c1c2ccccc2[se]n1-c1ccccc1,-7.56%,
O=C(O)c1cc[c]([Hg][Cl])cc1,-14.7%,
CCCN(CCC)CCc1c[nH]c2ccc(C(N)=O)cc12,15.7%,
O=P(O)(O)C(Cl)(Cl)P(=O)(O)O,8.65%,
CN[C@H]1C[C@@H](N)[C@H](O)[C@@H](O[C@@H]2O[C@H](CO)[C@H](O)[C@@H]3OC4(O[C@H]23)O[C@H](C(N)CO)[C@H](O)[C@H](O)[C@H]4O)[C@@H]1O (some centres undefined),1.6%,
